Results: PubChem BioAssay (NCATS)
Inconclusive results are not listed. Calls of active or inactive are those of the source. Calls follow the shape of the dose curve; as a rule, active = well fitted inhibition curve with a large enough effect; inconclusive = small, poorly fitted or top-dose-only effect; inactive = flat fitted curve, though single readings scatter.

Key:
[1] = biological target: Luciferin 4-monooxygenase (Photinus pyralis) (UniProt P08659); experiment: Biochemical firefly luciferase enzyme assay for NPC (AID 624030);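 also: purified P. pyralis luciferase at 10 nM with luciferin and ATP substrate; nearly all actives have a fitted effect of over 70% in size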
Procedure, shortened: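 Purified P. pyralis luciferase at 10 nM in 50 mM Tris Acetate (final), luminescence read within 5 minutes of enzyme addition to compounds. Activity normalised to PTC124 versus DMSO; concentration-response curves classed by r2, magnitude and activity.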

CP215 = experiment: qHTS profiling for inhibitors of Plasmodium falciparum proliferation (AID 504749); also: nearly all actives have a fitted effect of over 60% in size; conditions: P. falciparum in erythrocytes, SYBR Green DNA, 72 h; series mostly up to 28.7 µM
Procedure, shortened: (§1)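 P. falciparum-infected erythrocytes (0.3% parasitemia, 2.5% hematocrit) incubated with compound 72 h at 37 C, 5% CO2. Parasite DNA detected by SYBR Green after lysis, overnight at room temperature; normalised to 0.29 uM artemisinin and DMSO.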

CP260 = experiment: as above; conditions: P. falciparum in erythrocytes, SYBR Green DNA, 72 h; series mostly up to 28.7 µM
Procedure, shortened: as §1

CP266 = experiment: as above; conditions: P. falciparum in erythrocytes, SYBR Green DNA, 72 h; series mostly up to 28.7 µM
Procedure, shortened: as §1

CP268 = experiment: as above; conditions: P. falciparum in erythrocytes, SYBR Green DNA, 72 h; series mostly up to 28.7 µM
Procedure, shortened: as §1

CP291 = experiment: as above; conditions: P. falciparum in erythrocytes, SYBR Green DNA, 72 h; series mostly up to 28.7 µM
Procedure, shortened: as §1

CP297 = experiment: as above; conditions: P. falciparum in erythrocytes, SYBR Green DNA, 72 h; series mostly up to 28.7 µM
Procedure, shortened: as §1

CP305 = experiment: as above; conditions: P. falciparum in erythrocytes, SYBR Green DNA, 72 h; series mostly up to 28.7 µM
Procedure, shortened: as §1

CP335 = experiment: as above; conditions: P. falciparum in erythrocytes, SYBR Green DNA, 72 h; series mostly up to 28.7 µM
Procedure, shortened: as §1

DIV17 = experiment: as above; conditions: P. falciparum in erythrocytes, SYBR Green DNA, 72 h; series mostly up to 28.7 µM
Procedure, shortened: as §1

FAB9 = experiment: as above; conditions: P. falciparum in erythrocytes, SYBR Green DNA, 72 h; series mostly up to 28.7 µM
Procedure, shortened: as §1

GB4 = experiment: as above; conditions: P. falciparum in erythrocytes, SYBR Green DNA, 72 h; series mostly up to 28.7 µM
Procedure, shortened: as §1

HB3 = experiment: as above; conditions: P. falciparum in erythrocytes, SYBR Green DNA, 72 h; series mostly up to 28.7 µM
Procedure, shortened: as §1

ICS = experiment: as above; conditions: P. falciparum in erythrocytes, SYBR Green DNA, 72 h; series mostly up to 28.7 µM
Procedure, shortened: as §1

JCK = experiment: as above; conditions: P. falciparum in erythrocytes, SYBR Green DNA, 72 h; series mostly up to 28.7 µM
Procedure, shortened: as §1

P93_24 = experiment: as above; conditions: P. falciparum in erythrocytes, SYBR Green DNA, 72 h; series mostly up to 28.7 µM
Procedure, shortened: as §1

PC26 = experiment: as above; conditions: P. falciparum in erythrocytes, SYBR Green DNA, 72 h; series mostly up to 28.7 µM
Procedure, shortened: as §1

PC49 = experiment: as above; conditions: P. falciparum in erythrocytes, SYBR Green DNA, 72 h; series mostly up to 28.7 µM
Procedure, shortened: as §1

TAB109 = experiment: as above; conditions: P. falciparum in erythrocytes, SYBR Green DNA, 72 h; series mostly up to 28.7 µM
Procedure, shortened: as §1

DIV14 = experiment: as above; conditions: P. falciparum in erythrocytes, SYBR Green DNA, 72 h; series mostly up to 28.7 µM
Procedure, shortened: as §1

Measured: Potency

Luciferin 4-monooxygenase (Photinus pyralis), sequence (P08659 whole entry, looked up): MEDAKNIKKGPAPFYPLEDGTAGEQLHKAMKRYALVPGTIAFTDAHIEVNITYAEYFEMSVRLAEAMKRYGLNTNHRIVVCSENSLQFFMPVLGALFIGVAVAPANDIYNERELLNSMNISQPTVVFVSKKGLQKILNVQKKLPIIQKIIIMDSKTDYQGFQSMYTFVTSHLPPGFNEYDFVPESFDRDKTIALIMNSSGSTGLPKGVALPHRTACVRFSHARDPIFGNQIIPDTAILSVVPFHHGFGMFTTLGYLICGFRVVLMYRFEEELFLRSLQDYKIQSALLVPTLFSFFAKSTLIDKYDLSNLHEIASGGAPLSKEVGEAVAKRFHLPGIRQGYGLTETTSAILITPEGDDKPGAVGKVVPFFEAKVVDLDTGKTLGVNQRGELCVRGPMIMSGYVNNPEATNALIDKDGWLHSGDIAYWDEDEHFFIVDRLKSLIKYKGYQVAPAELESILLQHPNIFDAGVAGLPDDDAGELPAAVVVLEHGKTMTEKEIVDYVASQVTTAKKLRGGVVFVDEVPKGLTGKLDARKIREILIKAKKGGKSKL

CC(=O)OCC(=O)[C@@]1(O)CCC2C3C[C@H](C)C4=CC(=O)C=CC4(C)C3C(O)CC21C (some centres not stated)
not listed: DIV14
inactive: all other assays above

CC1(C)CC1C(=O)N/C(=C/CCCCSCC(N)C(=O)O)C(=O)O (configuration not stated)
not listed: CP260
inactive: all other assays above

O=c1ccn(C2OC(COP(=O)(O)OC3C(CO)OC(n4ccc(=O)[nH]c4=O)C3O)C(O)C2O)c(=O)[nH]1 (configuration not stated)
inactive: all assays above

CC[C@@H]1/C=C(\C)C[C@H](C)C[C@H](OC)[C@H]2O[C@@](O)(C(=O)C(=O)N3CCCC[C@H]3C(=O)O[C@H](/C(C)=C/[C@@H]3CC[C@H](Cl)[C@H](OC)C3)[C@H](C)[C@@H](O)CC1=O)[C@H](C)C[C@@H]2OC
inactive: all assays above

CC(CCC(=O)O)C1CCC2C3C(=O)C[C@@H]4CC(=O)CC[C@@]4(C)C3CC(=O)[C@]12C (some centres not stated)
not listed: CP335 | DIV17 | DIV14
inactive: all other assays above

CC1(C(=O)O)CCC2(C)CCC3(C)C(=CC(=O)C4C5(C)CCC(O)C(C)(C)C5CCC43C)C2C1 (configuration not stated)
not listed: CP266 | DIV17
inactive: all other assays above

CC(=O)OCC(=O)[C@@]1(O)CCC2C3CCC4=CC(=O)C=CC4(C)C3C(O)C[C@]21C (some centres not stated)
inactive: all assays above

CCN(CC)CC(=O)Nc1c(C)cc(C)cc1C
not listed: CP335
inactive: all other assays above

C=C(NCc1ccccc1)c1ccccc1O
inactive: all assays above
